# Experimental data published in the supplement of paper PMC8728848.
# Shown is part of a subset that was picked to be rich in the strongest signals.
# B1: XL-35 (Xenopus laevis) (protein)
# chain: MLVHILLLLVTGGLSQSCDPVVIVASKNMVKQLDCDKFRNCKEIKDSNEEAQDGIYTLTSPDGISYQTFCDMTTNGGGWTLVASVHENNMAGKCTIGDRWSSQQGNRADYPEGDGNWANYNTFGSAGGATSDDYKNPGYYDIEAYNLGVWHVPNKTPLSVWRNSSLQRYRTTDGILFKHGGNLFSLYRIYPVKYGIGSCSKDSGPTVPVVYDLGSANLTASFYSPGFRSQFTPGYIQFRPINTEKAALALCPGMKMESCNVEHVCIGGGGYFPEADPRQCGDFAAYDFNGYGTKKFNSAGIEITEAAVLLFYL
# Assays:
# Assay in all cases: glycan array binding signal (z-score within array); higher = stronger binding
# Details in all cases: glycan notation: IUPAC condensed, linker removed
# [1] = target: GalNAc(b1-3)Gal(a1-4)Gal(b1-4)GlcNAc(b1-3)Gal(b1-4)Glc
# Method in brief: (§1)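 The binding signal is a Z-score computed within each array and averaged over linkers. Arrays of the same protein sequence at different concentrations or buffers were also averaged together. Data originate from 3228 arrays in the Consortium for Functional Glycomics database, kept only where the protein sequence was available.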
# [2] = target: GalNAc3S(b1-4)[Fuc(a1-3)]GlcNAc
# Method in brief: as §1
# GalNAc4S6S(b1-4)GlcNAc = target: GalNAc4S6S(b1-4)GlcNAc
# Method in brief: as §1
# [3] = target: Glc(a1-6)Glc(a1-6)Glc(a1-6)Glc
# Method in brief: as §1
# [4] = target: GlcNAc(a1-4)Gal(b1-4)GlcNAc(b1-3)Gal(b1-4)[Fuc(a1-3)]GlcNAc(b1-3)Gal(b1-4)[Fuc(a1-3)]GlcNAc
# Method in brief: as §1
# [5] = target: GlcNAc(b1-3)Gal(b1-4)GlcNAc(b1-2)[GlcNAc(b1-3)Gal(b1-4)GlcNAc(b1-6)]Man(a1-6)[GlcNAc(b1-3)Gal(b1-4)GlcNAc(b1-2)Man(a1-3)]Man(b1-4)GlcNAc(b1-4)GlcNAc
# Method in brief: as §1
# [6] = target: GlcNAc(b1-3)Gal(b1-4)GlcNAc(b1-3)Gal(b1-4)GlcNAc(b1-3)Gal(b1-4)GlcNAc(b1-3)Gal(b1-4)GlcNAc(b1-2)[GlcNAc(b1-3)Gal(b1-4)GlcNAc(b1-3)Gal(b1-4)GlcNAc(b1-3)Gal(b1-4)GlcNAc(b1-3)Gal(b1-4)GlcNAc(b1-6)]Man(a1-6)[GlcNAc(b1-3)Gal(b1-4)GlcNAc(b1-3)Gal(b1-4)GlcNAc(b1-3)Gal(b1-4)GlcNAc(b1-3)Gal(b1-4)GlcNAc(b1-2)Man(a1-3)]Man(b1-4)GlcNAc(b1-4)[Fuc(a1-6)]GlcNAc
# Method in brief: as §1
# [7] = target: GlcNAc(b1-3)[GlcNAc(b1-6)]Gal(b1-4)GlcNAc
# Method in brief: as §1
# [8] = target: GlcNAc(b1-3)[GlcNAc(b1-6)]GlcNAc
# Method in brief: as §1
# [9] = target: GlcNAc(b1-4)Gal(b1-4)GlcNAc
# Method in brief: as §1
# [10] = target: Man(a1-2)Man(a1-3)[Man(a1-2)Man(a1-6)]Man(a1-6)[Man(a1-2)Man(a1-2)Man(a1-3)]Man(b1-4)GlcNAc(b1-4)GlcNAc
# Method in brief: as §1
# [11] = target: Man(a1-2)Man(a1-3)[Man(a1-3)[Man(a1-6)]Man(a1-6)]Man(b1-4)GlcNAc(b1-4)GlcNAc
# Method in brief: as §1
# [12] = target: Man(a1-2)Man(a1-3)[Man(a1-6)]Man(a1-6)[Man(a1-2)Man(a1-3)]Man(b1-4)GlcNAc(b1-4)GlcNAc
# Method in brief: as §1
# [13] = target: Man(a1-3)[Man(a1-6)]Man(a1-6)[Man(a1-3)]Man(b1-4)GlcNAc(b1-4)GlcNAc
# Method in brief: as §1
# [14] = target: Neu5Ac(a2-3)Gal(b1-4)GlcNAc(b1-3)Gal(b1-4)GlcNAc(b1-3)Gal(b1-4)GlcNAc(b1-2)Man(a1-3)[Neu5Ac(a2-3)Gal(b1-4)GlcNAc(b1-3)Gal(b1-4)GlcNAc(b1-3)Gal(b1-4)GlcNAc(b1-2)Man(a1-6)]GalNAc
# Method in brief: as §1
# [15] = target: Neu5Ac(a2-3)Gal(b1-4)GlcNAc(b1-6)[Neu5Ac(a2-3)Gal(b1-3)]GalNAc
# Method in brief: as §1
# [16] = target: Neu5Ac(a2-3)Gal(b1-4)[Fuc(a1-3)]GlcNAc
# Method in brief: as §1
# [17] = target: Neu5Ac(a2-3)Gal(b1-4)[Fuc(a1-3)]GlcNAc(b1-3)GalNAc
# Method in brief: as §1
# [18] = target: Neu5Ac(a2-3)Gal6S(b1-4)[Fuc(a1-3)]GlcNAc
# Method in brief: as §1
# Neu5Ac(a2-6)Gal = target: Neu5Ac(a2-6)Gal
# Method in brief: as §1
# [19] = target: Neu5Ac(a2-6)Gal(b1-4)GlcNAc(b1-2)Man(a1-6)Man(b1-4)GlcNAc(b1-4)GlcNAc
# Method in brief: as §1
# [20] = target: Neu5Ac(a2-6)Gal(b1-4)GlcNAc(b1-2)Man(a1-6)[Gal(b1-4)GlcNAc(b1-2)Man(a1-3)]Man(b1-4)GlcNAc(b1-4)GlcNAc
# Method in brief: as §1
# [21] = target: Neu5Ac(a2-6)Gal(b1-4)GlcNAc(b1-2)Man(a1-6)[GlcNAc(b1-2)Man(a1-3)]Man(b1-4)GlcNAc(b1-4)GlcNAc
# Method in brief: as §1
# [22] = target: Neu5Ac(a2-6)Gal(b1-4)GlcNAc(b1-6)GalNAc
# Method in brief: as §1
# [23] = target: Neu5Ac(a2-6)Gal(b1-4)GlcNAc(b1-6)[Gal(b1-3)]GalNAc
# Method in brief: as §1
# Neu5Ac(a2-8)Neu5Ac = target: Neu5Ac(a2-8)Neu5Ac
# Method in brief: as §1
# [24] = target: Neu5Gc(a2-3)Gal(b1-3)GlcNAc
# Method in brief: as §1
binder,measurement,setting,value
B1,glycan array binding signal (z-score),[1],-0.027
same,glycan array binding signal (z-score),[2],-0.078
same,glycan array binding signal (z-score),GalNAc4S6S(b1-4)GlcNAc,0.078
same,glycan array binding signal (z-score),[3],0.158
same,glycan array binding signal (z-score),[4],1.05
same,glycan array binding signal (z-score),[5],0.95
same,glycan array binding signal (z-score),[6],0.094
same,glycan array binding signal (z-score),[7],-0.01
same,glycan array binding signal (z-score),[8],-0.058
same,glycan array binding signal (z-score),[9],4.54
same,glycan array binding signal (z-score),[10],-0.156
same,glycan array binding signal (z-score),[11],-0.086
same,glycan array binding signal (z-score),[12],-0.092
same,glycan array binding signal (z-score),[13],0.065
same,glycan array binding signal (z-score),[14],0.335
same,glycan array binding signal (z-score),[15],-0.518
same,glycan array binding signal (z-score),[16],-0.21
same,glycan array binding signal (z-score),[17],0.775
same,glycan array binding signal (z-score),[18],-0.241
same,glycan array binding signal (z-score),Neu5Ac(a2-6)Gal,-0.04
same,glycan array binding signal (z-score),[19],-0.2
same,glycan array binding signal (z-score),[20],-0.115
same,glycan array binding signal (z-score),[21],0.009
same,glycan array binding signal (z-score),[22],-0.112
same,glycan array binding signal (z-score),[23],0.356
same,glycan array binding signal (z-score),Neu5Ac(a2-8)Neu5Ac,-0.216
same,glycan array binding signal (z-score),[24],-0.235
